Most compounds without a hit are left out; they make up all but 2.9% or so of the library.
Vif inh = HIV Vif self-association inhibitors, primary screen, imaging, HEK293T, single point | inhibition, % at 7.49 µM | hit rate 0.35% among 340,000 | HEK293T cells, Vif self-association by quenched fluorescence, 24 h; in the data active = inhibition above about 50%, passing the limit was not always enough; inconclusive = no clear call, values can overlap the other calls; inactive = below about 31%
esBAF inh = Bmi1 luciferase reporter increase in mESCs, primary screen, esBAF inhibitor project, mouse ES cells, Bmi1 luciferase knock-in, single point; AID 602393, 2012; 24 h; 100% = twice the neutral-well signal; hit rate 2% among 350,000; reporter increase, % at 12.5 µM; in the data active = activation above about 40%; inconclusive = no clear call, values can overlap the other calls;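 also: a rise in the Bmi1 reporter signal indicates esBAF inhibition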
PvdQ acylase = P. aeruginosa PvdQ acylase inhibitors, primary screen, biochemical, fluorescence, plate reader and imaging, single point | AID 488965, 2010 | inhibition, % at 10 µM | PvdQ acylase [Pseudomonas aeruginosa LESB58] | hit rate 0.063% among 340,000 | purified PvdQ acylase; in the data active = inhibition above about 30%, passing the limit was not always enough; inconclusive = no clear call, values can overlap the other calls
N-glyco inh = increase of ERlucT glycosylation luciferase signal, primary screen, N-linked glycosylation inhibitor project, D54 ERlucT cells, luminescence, set 2; reporter increase, % at 12.5 µM; hit rate 0.23% among 360,000; D54 ERlucT glycosylation luciferase reporter, 24 h; percent of 100 nM tunicamycin response;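 active = mean luciferase reporter signal, scaled so untreated is 0 and the glycosylation-blocking control 100, at or above a set limit in every replicate; inconclusive = mean reaches the limit but not every replicate does; inactive = mean below the limit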;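 also: luciferase carries N-glycosylation sites so blocking glycosylation raises the light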
MITF act = activators of MITF-driven TRPM1 promoter reporter, primary screen, cell-based, SK-MEL-5, luciferase, single point | activation, % at 12.5 µM | AID 588334, 2011 | SK-MEL-5 TRPM1-promoter luciferase, 24 h; % of positive control, neutral wells = 0 | hit rate 0.75% among 300,000;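 active = mean activation of at least 80% with every replicate also reaching 80%; inconclusive = mean reaches 80% but some replicate falls short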
Wnt act = Wnt/beta-catenin pathway activators, primary screen, cell-based, plate reader, single point; Wnt/beta-catenin reporter cell assay, activator; activation, % at 9.35 µM; hit rate 1.2% among 300,000; AID 743398, 2014; in the data active = activation above about 30%, passing the limit was not always enough; inconclusive = no clear call, values can overlap the other calls
Hits are given with their value; - = inactive; ? = inconclusive; . = no result shown.

SMILES | Vif inh | esBAF inh | PvdQ acylase | N-glyco inh | MITF act | Wnt act
CC(=O)N(C)C[C@H]1Oc2cc(C3=CCCC3)ccc2S(=O)(=O)N([C@@H](C)CO)C[C@H]1C | . | - | . | . | . | .
CCc1nc2n(n1)C(O)c1cc([N+](=O)[O-])ccc1S2 (stereo unspecified) | - | . | - | - | . | 42
O=C(COc1ccc(Cl)cc1Cl)Nc1ccccc1F | - | . | - | - | . | 45
O=C(NC(=S)Nc1ccc(CN2CCOCC2)cc1)c1cc2ccccc2o1 | - | . | - | - | - | -
Cc1ccc(Nc2nc3c(c(=O)[nH]2)CCCC3)cc1 | - | 70 | - | - | - | .
COc1ccc(OC)c(-c2nn(-c3ccccc3)cc2C(=O)NCC(c2ccco2)N2CCCC2)c1 (stereo unspecified) | 54 | - | - | - | - | -
NC(=O)c1ccccc1NC(=O)/C=C/c1ccc(Cl)cc1 | - | - | - | - | - | -
CC(C)CN1C(=O)c2ccc(NC(=O)c3ccco3)cc2C1=O | - | . | - | - | - | -
O=C(Nc1cccc(-c2cn3cccnc3n2)c1)c1ccc(Br)o1 | 81 | - | - | - | - | .
COc1cccc(NC(=O)Nc2ccc3c(c2)C(=O)N(C)[C@H]2CC[C@H](CC(=O)NCCc4ccccc4)O[C@H]2CO3)c1 | . | - | . | . | . | .
COc1cccc(Oc2ccc(C(F)(F)F)cc2NC(=O)CN2C(=O)NC3(CCCC3)C2=O)c1 | - | - | - | 86 | - | -
C/C(=N/NC(=O)c1ccccn1)c1c[nH]c2ccccc12 | - | 55 | - | - | - | -
C[C@@H]1CCCCO[C@H](CN(C)Cc2ccc(C(F)(F)F)cc2)[C@@H](C)CN([C@@H](C)CO)C(=O)c2cc(NC(=O)NC3CCCCC3)ccc2O1 | . | - | . | . | . | .
CC(C)CC(=O)Nc1ccc2oc(-c3ccncc3)nc2c1 | - | 67 | - | - | - | -
Cc1ccc(-n2ncc(C(=O)NCC3CCN(C4CCCC4)C3)c2C2CCN(C(=O)OC(C)(C)C)CC2)cc1 (stereo unspecified) | - | - | - | - | - | -
CCCn1nc2cc(C(=O)NCCc3cccs3)ccc2c1OCC | - | 72 | - | - | - | -
COc1ccc(-c2ccc(SCC(=O)Nc3nnc(C)s3)nn2)cc1 | - | . | - | - | - | 35.3
C[C@@H]1CN([C@H](C)CO)C(=O)c2cc(NC(=O)Nc3ccc4c(c3)OCO4)ccc2O[C@@H](C)CCCCO[C@H]1CN(C)S(C)(=O)=O | . | - | . | . | . | .
COC(=O)c1ccc(COC(=O)c2ccc(N(C)C)cc2)cc1 | - | - | - | - | - | .
O=C(Nc1nccs1)c1csc2c1CCCC2 | - | 63 | - | - | - | .
Cc1c(C(=O)/C=C/N(C)C)nnn1-c1ccc(Cl)c(Cl)c1 | - | . | - | - | . | 47.7
CC1=CCC(C(=O)O)C(C(=O)Nc2cccnc2)C1 (stereo unspecified) | 51 | . | - | - | - | -
COc1ccc(NC(=S)NC(=O)c2ccc(Br)o2)cc1 | - | 46 | - | - | 90 | -
COc1cc(OC)c(C(=O)Nc2ccc3ccccc3c2)cc1OC | - | 54 | - | - | - | .
O=C(Nc1nccs1)c1ccc(-c2ccc(F)c(Cl)c2)o1 | - | 57 | - | - | 113 | -
SMILES | Vif inh | esBAF inh | PvdQ acylase | N-glyco inh | MITF act | Wnt act
C/C(Cl)=C/CSc1nn2c(=O)c3ccccc3nc2s1 | - | - | - | - | ? | .
O=C(CCS(=O)(=O)c1ccccc1)Nc1ncc([N+](=O)[O-])s1 | - | - | - | - | - | -
COc1ccccc1-c1cnc2c(c1)C(=O)N([C@@H](C)CO)C[C@@H](C)[C@@H](CN(C)Cc1cncnc1)O2 | . | - | . | . | . | .
Cc1noc(C)c1NC(=O)N[C@@H]1CC[C@H](CC(=O)NCc2ccc(Cl)c(Cl)c2)O[C@@H]1CO | . | - | . | . | . | .
Cc1ccc(/C=c2/sc3n(c2=O)CCCN=3)o1 | - | 53 | - | - | . | .
CN1C(=O)NC(c2ccccc2)(C(F)(F)F)S/C1=C(/C#N)c1nnc(N2CCOCC2)n1-c1ccccc1 (stereo unspecified) | - | . | - | - | - | 67.3
Cc1cnc(NC(=O)c2cccs2)s1 | - | - | - | - | - | -
COc1ccc(S(=O)(=O)N(C)C[C@H]2Oc3ccc(NS(C)(=O)=O)cc3CC(=O)N([C@@H](C)CO)C[C@@H]2C)cc1 | . | - | . | . | . | .
C/C(=N/OC(=O)c1ccc(F)cc1)c1ccc(C)cc1 | - | - | - | - | - | .
COc1ccc(OCC(=O)NCCc2c[nH]c3ccccc23)cc1 | - | . | - | - | - | -
O=C(CCc1nnc(-c2ccccc2)o1)NC1CCCCC1 | - | 48 | - | - | ? | -
COCCN1C[C@@H](CO)O[C@@H](n2cnc3c(NCc4cc(OC)c(OC)c(OC)c4)ncnc32)C1 | - | - | . | - | . | -
C[C@H]1CN([C@@H](C)CO)C(=O)c2cccc(NS(=O)(=O)c3ccccc3)c2O[C@@H]1CN(C)S(=O)(=O)c1cccs1 | . | - | . | . | . | .
NNC(=O)c1cc2ccccc2[nH]1 | - | . | - | - | - | -
CC(C)C#Cc1cnc2c(c1)C(=O)N([C@H](C)CO)C[C@H](C)[C@H](CN(C)C(=O)Nc1cc(F)ccc1F)O2 | . | - | . | . | . | .
COCC1CCN(C(=O)C2CCC(=O)N(C3CCCC3)C2)CC1 (stereo unspecified) | - | - | - | - | - | -
C[C@@H]1CN([C@@H](C)CO)C(=O)Cc2cc(NC(=O)CCCN(C)C)ccc2O[C@H]1CN(C)S(=O)(=O)c1cccs1 | . | - | . | . | . | .
COc1cc(NC(=O)c2cc3sccc3n2C)cc(OC)c1 | - | 42 | - | - | - | ?
CCn1c(C)cc(C=C2C(=O)c3ccccc3C2=O)c1C | - | . | - | - | - | -
CCOC(=O)N1CCN(C(=O)c2cccc(S(=O)(=O)Nc3ccc(F)cc3)c2)CC1 | - | . | - | - | - | 39
Cc1cc(C)cc(NC(=O)CSc2nc3ccncc3[nH]2)c1 | - | - | - | - | . | -
O=C(Nc1ccc(S(=O)(=O)N2CCCC2)cc1)c1cncc(Br)c1 | - | - | - | - | - | -
C=CCSc1n[nH]c(-c2ccc(OC)cc2)n1 | - | 53.5 | - | - | 101.5 | .
O=C(Nc1ccc(N2CCCC2)cc1)c1ccc2ccccc2c1 | - | - | - | - | - | 32
COC(=O)C(Cc1ccc(O)cc1)NC(=O)CCc1ccco1 (stereo unspecified) | - | - | - | - | - | -
O=C(c1csc(Nc2cccc3ccccc23)n1)N1CCCC1 | - | - | - | - | - | -
O=C(C[C@H]1C[C@@H]2c3cc(NS(=O)(=O)c4ccc(F)cc4)ccc3O[C@@H]2[C@H](CO)O1)NCCc1ccccc1 | . | - | . | . | . | .
COc1ccc(C(=O)N=c2sccn2C)cc1 | - | . | - | - | - | -

Bioassay records: PubChem BioAssay, Broad Institute
